# Assay outcomes as filed in PubChem.
# CSC inhib: cancer stem cell inhibition. cancer stem cell-like cells viability, luminescence. inhibition, % at 7.5 µM. 1.1% of 300,000 active. AID 2717; in the data active = inhibition above about 75%; tested in HMLE shEcad cells
# 697 NFkB inh: inhibitors of the PMA/ionomycin-induced NF-kB reporter in 697 B cells | inhibition, % at 4 µM | 0.33% of 330,000 active | 697 B-cell NF-kB luciferase reporter, 16 h; in the data active = inhibition above about 35%
# Gli-Sufu antag: Gli-Sufu pathway antagonism; Sufu-KO-LIGHT fibroblasts, Gli luciferase reporter luminescence; inhibition, % at 5 µM; 0.74% of 340,000 active;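 active = inhibition above about 55%, limit read from the data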;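 also: 0% = DMSO-treated cells and 100% = wells with medium but no cells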
# Beta cell apopt: beta cell apoptosis inhibition | INS-1E cytokine-induced death, ATP luminescence, 48 h; percent of positive-control rescue, neutral wells zero | protection from apoptosis, % (no concentration beside the values) | 0.8% of 300,000 active;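 active = Every replicate reaches about 75%, or at least half do and their mean reaches it too, limit read from the data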;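 also: 0% = cytokine-treated negative control wells and 100% = positive control rescue; higher means more ATP so stronger rescue from cytokine killing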
# Jurkat NFkB inh: lowers PMA/ionomycin-induced NF-kB signal in Jurkat cells | inhibition, % at 4 µM | 0.53% of 330,000 active | PMA/ionomycin-induced NF-kB luciferase reporter, luminescence | AID 435003; in the data active = inhibition above about 50%
# Mdm2-MdmX inh: human Mdm2/MdmX binding inhibition. O15151+Q00987. 3% of 330,000 active. SaOS-2 split-luciferase Mdm2/MdmX complementation, luminescence. inhibition, % at 8 µM;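 active = inhibition of at least 50% at 8 µM in the primary screen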
# 697 NFkB conf: lowers PMA/ionomycin-induced NF-kB signal in 697 B cells; shares compounds with 697 NFkB inh; 697 B-cell NF-kB luciferase, 16 h; inhibition, % at 4 µM; 35% of 2,000 active; AID 449746; in the data active = inhibition mostly above about 28%, no sharp cut-off; inactive = mostly below about 22%
# * marks the source's active call; other numbers are inactive results; . = no result given. A selection: hits, their analogues and other compounds. The true share with any hit is near 4.5%.
SMILES,CSC inhib,697 NFkB inh,Gli-Sufu antag,Beta cell apopt,Jurkat NFkB inh,Mdm2-MdmX inh,697 NFkB conf
CC(=O)N(CCCNC(=O)c1ccccc1)C(=O)c1ccccc1,0,-5,7,-2,0,-13,.
C=CCn1c(=O)/c(=C/c2ccsc2)s/c1=C(\C#N)C(=O)NCCN1CCOCC1,.,.,8,.,.,.,.
O=C(CSc1nc(N2CCOCC2)nc(N2CCOCC2)n1)Nc1ccccc1F,-7,-19,-2,-6,1,25,.
COc1ccc(CC(=O)Nc2ccc(-c3noc(COc4ccccc4C)n3)cc2)cc1,-4,-5,-1,3,4,19,.
CS(=O)(=O)c1ccc(Sc2nc3ccccc3[nH]2)c([N+](=O)[O-])c1,6,22,8,-12,3,7,.
CNC(=S)N/N=C/c1cn(CCOc2cccc(OC)c2)c2ccccc12,49,40*,10,10,-8,32,-11
Cc1ccc(N2CC(C(=O)NCCN3CCOCC3)CC2=O)cc1C (stereo not drawn),.,14,-15,-4,-2,-1,.
CN(C)C(=O)CSc1ncnc2scc(-c3ccccc3)c12,-4,2,10,-3,-4,21,.
C=CCn1nnnc1SCC(=O)Nc1cccc(C(F)(F)F)c1,-9,-7,-5,0,14,7,.
COc1cc(NC(=O)CCc2nnc3ccc(N4CCOCC4)nn23)cc(OC)c1OC,-5,11,-14,-7,-3,10,.
COCCN(CC(=O)Nc1ccccc1C(F)(F)F)C(=O)c1ccc(-n2cccn2)cc1,.,9,-3,-5,-6,-11,.
Cc1cc(NC(=O)CSCC(=O)Nc2nc3ccccc3[nH]2)no1,-2,10,8,-2,-3,22,.
CC1CCN(c2cc(N3CCN(C(=O)c4ccc(F)c(F)c4)CC3)c([N+](=O)[O-])cc2F)CC1,32,38*,9,-10,21,22,18
COc1ccc(-n2nnnc2/C=C/Nc2cc(C(F)(F)F)ccc2OC)cc1,-5,25,-1,-1,8,0,.
Cc1ccc(NC(=O)c2ccc3c(c2)OCCO3)cc1,4,-252,4,2,-139,-72,-211
Cc1cc(NC(=O)CCSc2nc(-c3ccco3)cc(C(F)(F)F)n2)no1,15,8,-1,-10,8,-4,.
CCN(CC(=O)NCc1cccs1)CC(=O)Nc1ccccc1C,2,-11,2,-2,-13,-45,.
CC(C)(C)c1ccc(-c2noc(CCC(=O)NCc3ccco3)n2)cc1,5,96*,70*,-11,-48,-153,94*
Cc1ccc2oc(=O)c3cnn(CC(=O)N4CCc5ccccc5C4)c3c2c1,-18,6,-4,-2,8,-7,.
CC(C)C(NC(=O)/C=C/c1cccc([N+](=O)[O-])c1)C(C)C,-2,17,4,1,-1,1,.
Cc1cc(C)c(NS(=O)(=O)c2cccc3cccnc23)c(C)c1,-4,12,6,0,2,-43,.
C[C@@]12C(=O)Nc3ccc(F)cc3C(=O)N1[C@H]1c3cc(Br)ccc3OC[C@@H]1[C@@H]2c1ccccc1,41,-23,-1,-6,18,37,.
Cc1ccc(NC(=O)c2ccc(-c3nn(C)c(=O)c4ccccc34)cc2)cc1,5,42*,39,-3,21,41,14
Cc1ccccc1-c1cc(C(=O)NCC2CC2)nn1CC1CC(c2cccc([N+](=O)[O-])c2)=NO1 (stereo not drawn),7,5,10,-5,9,6,.
CC(=O)Nc1ccc2nc(SCC(=O)O)sc2c1,-3,36*,5,0,-9,3,7
SMILES,CSC inhib,697 NFkB inh,Gli-Sufu antag,Beta cell apopt,Jurkat NFkB inh,Mdm2-MdmX inh,697 NFkB conf
N=c1c(C(=O)NC2CCCC2)cc2c(=O)n3ccccc3nc2n1CCN1CCOCC1,.,49*,-46,-3,2,33,50*
S=C(c1ccc(-c2ccccc2)cc1)N1CCOCC1,-2,55*,-2,-8,13,-6,-10
Cc1cc(C(=O)NC2CCCc3c2cnn3-c2ccc(C(C)(C)C)cc2)n[nH]1 (stereo not drawn),10,-47,16,32,23,20,.
N#CC1=C(N)N2C(=C(C#N)C1c1ccccc1)Sc1ccccc12 (stereo not drawn),-5,0,.,-3,-32,4,.
COc1ccccc1/C=C/C(=O)Nc1ccc(S(=O)(=O)Nc2cc(C)on2)cc1,-8,-10,9,2,3,34,.
Cc1cc2c(C)c(C)c(=O)[nH]c2cc1N,10,36*,10,1,2,29,18
Cn1c(SCC(=O)N2CCCC2)nc2ccccc21,-3,-5,-4,-2,0,10,.
CCN(/C(N)=N/c1nc(C)cc(C)n1)c1ccccc1,-10,-13,-7,-4,7,12,.
C[C@@H]1CC=C[C@H]2[C@H]1C(=O)N(Cc1ccccc1)[C@H]2c1ccoc1,15,-21,-1,-12,1,5,.
CCC(=O)NC(c1ccc(OC)c(OC)c1)c1cc(Cl)c2cccnc2c1O (stereo not drawn),.,.,8,.,.,.,.
COc1cc(C(=O)Nc2ccc3c(c2)CCCN3C(=O)c2ccco2)c([N+](=O)[O-])cc1OC,-4,7,5,1,19,5,.
CCOc1ccc(-c2nnc(SCC(=O)NC3CC3)o2)cc1,-13,60*,2,0,-29,-48,56*
CCC1(c2ccc(Cl)cc2)NC(=O)N(CC(=O)NC2CCCC(C)C2C)C1=O (stereo not drawn),.,39*,1,.,22,-24,-1
Cc1ccccc1Nc1c(-c2cccnc2)nc2ccccn12,1,3,-7,-21,0,29,.
CCN(CC(=O)Nc1sc2c(c1C#N)CCC(C)C2)Cc1nc2ccccc2c(=O)[nH]1 (stereo not drawn),-3,-18,27,9,-21,-10,.
COCCCn1c(=O)c2sccc2n2c(CCCC(=O)N(C)Cc3ccco3)nnc12,-4,34,25,3,25,10,.
CCN1C(=O)C(CC(=O)Nc2ccc(OC)cc2)N(CCc2ccc(F)cc2)C1=S (stereo not drawn),24,9,-3,15,5,4,.
CCn1c(CN2CCN(c3ccc(Cl)cc3)CC2)nc2ccccc21,-4,46*,6,-5,13,27,51*
COc1ccccc1CNC(=O)COC(=O)c1ccccc1SCC(=O)N1CCCC1,-13,9,5,1,-14,10,.
O/N=C/c1cc(Br)ccc1OCc1ccc(F)cc1,14,0,-10,-4,-11,-22,.
COc1ccc(-n2cc(CN[C@H]3CCCCNC3=O)c(-c3cccc(F)c3)n2)cc1,-11,10,6,-2,-6,-15,.
O=C(Nc1ccc(S(=O)(=O)Nc2nccs2)cc1)c1c(F)c(F)c(F)c(F)c1F,2,-27,5,-2,-3,11,.
O=C(COC(=O)C1=COCCO1)Nc1ccc(Br)cc1Br,5,-9,-2,-5,-45,2,.
CC(C)(CO)NS(=O)(=O)c1ccc2c(c1)Cc1cc(S(=O)(=O)NC(C)(C)CO)ccc1-2,5,8,0,6,-5,7,.
O=C(NCCCN1CCCCC1)C1CCC(CNS(=O)(=O)c2cccc3nsnc23)CC1 (stereo not drawn),.,-23,-2,.,-6,13,.
